Screening results from PubChem.
Hits are enriched below; roughly 19% of the tested compounds scored in any of these assays.
KB-3-1 cytotox – qHTS assay for MDR1-selective chemotherapeutics: Primary screen using the parental adenocarcinoma cell KB-3-1 | KB-3-1 viability, CellTiter-Glo ATP luminescence, 72 h | hit rate 1.4% among 400,000 | Potency, µM (series often up to 46.1 µM), actives largely listed as cytotoxic; note: nearly all actives have a fitted effect of over 60% in size
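Cells are dispensed, compounds pinned in, plates held at 37 °C for 72 h, then CellTiter-Glo is added and luminescence read after 10 minutes. Cell line: parental KB-3-1 in phenol-red-free DMEM, 10% FBS.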
HT1080 IDH1KD tx – qHTS for induction of synthetic lethality in tumor cells producing 2HG: qHTS for the HT-1080-IDH1KD cell line; hit rate 2% among 360,000; Potency, µM (top dose mostly 46.1 µM), usual class: cytotoxic; HT-1080 IDH1 knockdown viability, ATP luminescence, 48 h; AID 686971, 2013
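Knockdown cells (IDH1KD HT-1080) received compounds 2 h after plating at 750 cells/well and were kept 48 h at 37 °C in 5% FBS RPMI. A CellTiter-Glo luminescence read gave % activity for curve fitting.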
HT1080NT lethal – qHTS for induction of synthetic lethality in tumor cells producing 2HG: qHTS for the HT-1080-NT fibrosarcoma cell line. HT-1080-NT fibrosarcoma viability, CellTiter-Glo ATP luminescence, 48 h. Potency, µM (series often up to 46.1 µM), actives largely listed as cytotoxic. hit rate 1.6% among 360,000;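 note: NT is the 2HG producing partner of a matched IDH1 knockdown line; nearly all actives have a fitted effect of over 55% in size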
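Read-out is CellTiter-Glo luminescence after 10 minutes at room temperature, following 48 hours' compound treatment of HT-1080-NT cells (750 cells/well, RPMI, 5% FBS, 37 degrees C).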
TDP1 cell noCPT – qHTS for Inhibitors of human tyrosyl-DNA phosphodiesterase 1 (TDP1): qHTS in cells in absence of CPT. DT40 Tdp1-/- hTDP1 cells, no CPT, ATP luminescence, 48 h. Potency, µM (series often up to 46.2 µM), actives largely listed as inhibitors. hit rate 15% among 420,000. AID 686978, 2013; note: nearly all actives have a fitted effect of over 55% in size
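Seeded 400 DT40-hTDP1 cells/well (vehicle DMSO, no 20 nM CPT); pinned compounds; ≥48 hr at 37 °C; CellTiter-Glo luminescence as viability measure.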
DT40 TDP1 CPT – qHTS for Inhibitors of human tyrosyl-DNA phosphodiesterase 1 (TDP1): qHTS in cells in presence of CPT | hit rate 12% among 420,000 | chicken DT40 Tdp1-/-;hTDP1 cells + 20 nM CPT, ATP luminescence, 48 h | Potency, µM (series often up to 46.2 µM), usual class: inhibitors; note: nearly all actives have a fitted effect of over 55% in size
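Chicken DT40 Tdp1-/- cells stably complemented with human TDP1 were seeded at 400 cells/well in medium containing 20 nM camptothecin, exposed to pin-transferred compounds, and grown at 37 °C for at least 48 hr. Viability was read as ATP luminescence.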
KB-V1 cytotox – qHTS assay for MDR1-selective chemotherapeutics: Primary screen using the drug-selected MDR subline cells KB-V1; KB-V1 MDR cells viability, CellTiter-Glo, 72 h; AID 1347076, 2019; hit rate 3.4% among 400,000; Potency, µM (highest dose often 46.1 µM), most hits filed as cytotoxic; note: nearly all actives have a fitted effect of over 60% in size
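Readout: CellTiter-Glo luminescence, 10 min after addition. Cells: KB-V1 MDR subline, 72 h at 37 degrees C with compound. Analysis: corrected, normalized data fitted to concentration-effect curves.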
Numbers stand for hits; n = inactive; u = inconclusive; x = no result given; [ ] = another dose, or the depositor's remark. Calls come from the whole dose curve; as a rule, active = well fitted curve in the direction sought with a large enough effect; inconclusive = small, poorly fitted or top-dose-only effect, or another doubt; inactive = no such curve, though single readings can be large; an effect the other way counts as inactive or inconclusive.

SMILES | KB-3-1 cytotox | HT1080 IDH1KD tx | HT1080NT lethal | TDP1 cell noCPT | DT40 TDP1 CPT | KB-V1 cytotox
CC1(C)CC(C(=O)N2CCOc3ccc(CN4CCN(Cc5ccccn5)CC4)cc3C2)CCO1 (stereo unspecified) | x | x | x | n | n | x
Cc1c(CCC(=O)NCCc2ccccc2)c(=O)oc2c(C)c(O)ccc12 | n | x | x | n | n | n
O=C1C2C(C(=O)N1/N=C/c1ccc(N3CCCCC3)o1)C1C=CC2C12CC2 (stereo unspecified) | u | n | n | 15µM | 18µM | u
CCOC(=O)N1CCN(C(=O)COC(=O)c2ccc([N+](=O)[O-])cc2Cl)CC1 | n | n | n | n | n | u
O=C(c1ccc(CN2CCc3ccccc3C2)cc1)N1CCN(c2ccc(F)cc2)CC1 | u | n | n | 13µM | 16.4µM | u
CC1CC(C)CN(CC(=O)NCCc2ccc(S(N)(=O)=O)cc2)C1 (stereo unspecified) | n | n | n | n | n | n
Cc1c(NC(=O)c2cc(-c3cccc(Cl)c3)on2)c(=O)n(-c2ccccc2)n1C | n | n | n | u | n | n
O=C(OCC(O)C1OC(c2ccccc2)OC(COC(=O)c2ccccc2)C1O)c1ccccc1 (stereo unspecified) | n | n | u | u | u | n
CC(CN(C)Cc1ccccc1)OC(=O)c1ccc(F)cc1 (stereo unspecified) | n | n | n | 10µM | 15µM | n
Clc1cccc(-n2ncc3c(N4CCC(Cc5ccccc5)CC4)ncnc32)c1 | n | x | x | n | n | n
Cc1sc2ncn(CC(=O)N3CCN(c4ccc(F)cc4)CC3)c(=O)c2c1S(=O)(=O)N1CCCCC1 | n | x | x | 16.4µM | 16.4µM | n
O=C(COc1cccc2ccccc12)NCc1cccnc1 | n | n | n | n | n | n
O=C(Cc1ccccc1)Nc1scc(-c2ccccc2)c1C(=O)N1CCOCC1 | n | n | n | u | u | u
CCCn1c(CCC(=O)Nc2ccccc2Cc2ccccc2)nc2cc(S(=O)(=O)N3CCOCC3)ccc21 | n | n[9.24 µM] | n | 23µM | 16µM | u
CS(=O)(=O)c1cccc(NC(=O)C2CCCN2S(=O)(=O)c2ccc(F)cc2)c1 (stereo unspecified) | n | n | n | n | n | n
Cc1ccc(-n2nnnc2C(Cl)c2nnnn2-c2ccc(C)cc2)cc1 | n | u | u | 8.2µM | 14.6µM | n
CC(O)[C@H]1CNCCN1CC1(c2ccccc2)CC1 (stereo partly specified) | n | n | n | n | n | u
O=c1[nH]c(=O)n(C2OC(CO)C(O)C2O)cc1Br (stereo unspecified) | n | n | n | u | u | n
COC(C(=O)Nc1ccnn1C1CCN(C(=O)c2ccc(C=O)cc2)CC1)c1ccccc1 (stereo unspecified) | n | n | n | n | n | n
O=C(CN1CCCc2ccccc21)N/N=C/c1ccc(F)cc1F | n | n | n | 14.6µM | 20.6µM | n
Cc1ccc(C)c(NC(=O)N2CCN(C(=O)c3nsc4ccccc34)CC2)c1 | n | x | x | 18µM | u | n
Cc1ccc(Cn2nnc(C(=O)Nc3cccc(C)c3C)c2N)cc1 | n | n | n | 20.6µM | u | 14.6µM
CN(C(=O)C1CC1)C1CCS(=O)(=O)C1 (stereo unspecified) | n | n | n | n | n | n
O=c1c(CCc2ccccc2)nc2cnc(N3CCOCC3)nc2n1C[C@H]1CCCO1 | x | x | x | n | u | x
O=C(CCCC(=O)Nc1cccc(Br)c1)N/N=C/c1cc([N+](=O)[O-])ccc1O | u | u | n | 5.2µM | 5.8µM | n
COc1cc(Cl)c(C)cc1NC(=O)c1cnc(N2CCOCC2)c2ccccc12 | u | x | x | 9.2µM | 10µM | n
O=C(C1=C[C@@H](c2ccc(C(F)(F)F)cc2)C[C@@H](OCCCCO)O1)N1CCN(Cc2ccc3c(c2)OCO3)CC1 | n | n | n | u | 18.4µM | n
